# Reference: PubChem BioAssay AID1347423 (Functional Genomics Laboratory (NCATS/FGL), 2020)
# The whole screen tested about 52,000 sequences, of which about 210 (0.4%) were called active. The sample as a whole holds a higher share of actives than the screen did. Unmarked numbers belong to inactive results.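 The calls were made as follows: active = gene whose silencing raises cell survival under the drug, median off-target-corrected z-score across its silencing RNAs 2 or more; inactive = the rest.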
# Test: Resistance to Poly (ADP-Ribose) Polymerase inhibitor: Gene Identification via Genome-wide siRNA Screen
# Details: mouse BRCA2 R2336H ES cells, olaparib, CellTiter-Glo viability; active compounds read high
# Summary of the method: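 Genome-wide siRNA screen (3 siRNAs/gene, 20 nM) in mouse ES cells carrying hypomorphic BRCA2 R2336H; olaparib 500 nM added 48 h post-transfection, CellTiter-Glo viability 72 h later. Normalized to plate-median negative control; MAD z-scores, gene median, seed-adjusted.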
row,Sequence,z-score
1,GGAGGUCCAGCUGUUCAUGTT against Kcnn4,2.89
2,GGACCUCAGCGAAGACAAUTT against BC034097,2.03 (active)
3,GGUGGUGUUUCAUAAGAUGTT against Rragc,0.792
4,GGUUGACAUCGACCAAUCATT against Klhl1,1.3 (active)
5,CCACAAAGAAUGCAUUACUTT against BC022146,-1.42
6,GGACUUGUCUUUGACACGCTT against Nt5c2,2.18
7,CGGCAGUGUUAAAACAUGATT against Fgfr2,0.114
8,GCUAGAACAGCAAAAAAAATT against Scgb3a1,0.00969
9,CGGGAACUCACCGAAAAGATT against 4921521N14Rik,0.566
10,GGAUAAUUCAGACAACAAUTT against Fus,3.47 (active)
11,GGACUUUUAUUUUGUUAGCTT against Pacsin2,3.01 (active)
12,CGAGGUGACCUACAAGAUUTT against AI481750,0.982
13,CGAAGUUCAUUCCUGUCUATT against Myf6,-0.688
14,GCGGCAUAUGCCUACUCUUTT against Slc6a12,-1.46 (active)
15,GGAAUGUGUUAUGGUGAUUTT against Mgl2,-0.346
16,GGACUUUUACCAGUUCUCCTT against Ece2,0.967
17,GGAUGUGGCUGCUUUGAAGTT against Wbscr27,0.123
18,GUAUCAUACAAUGAUGUCCTT against Olfr176,0.628
19,CCGACAAAUAAAGGCUUUATT against Ddx52,-0.0103
20,CCAUUACACAAAGUUUUGCTT against Stard6,0.874
21,GGAGAUAAAGUCUUAUCACTT against 9130017N09Rik,0.803
22,CCAGAAACAUACGAAGAUUTT against Khdrbs1,2.31 (active)
23,GGAUAAUGGUAUCUACUUCTT against Cd79b,-0.408
24,GGCAGUAGUGUUAACGGUGTT against Chrnb2,2.38 (active)
25,GGCAUUCAAAAGGUAAAAUTT against Grid2,2.35 (active)
26,GCCAGAAACUAAUGAGAUCTT against 1110001E17Rik,1.17 (active)
27,CCUCUCCUACACUUCAAAATT against Cmya4,0.746

row,Sequence,z-score
1,CCUGCCUUUUCCUAAUGAATT against Ovca2,0.573
2,CCUGCACAGGAUAAUUAUGTT against Zfp426,1.21
3,CCUCAGAUUUCAACCAUAGTT against 2700087I09Rik,1.64
4,CCCAGCUAUGCGAUCUUAATT against 1300003B13Rik,-1.51
5,GGAGAUAAAAGUUUCAUCUTT against Jmjd2b,0.46
6,GGGCAUACAUAUAACCUAUTT against Plekhc1,0.785
7,CCAGUUACGUUAAAAGCUUTT against D1Bwg0491e,0.00475
8,GGAUAUUCUUCCAGUCUUUTT against MGC118154,-1.48
9,GUAUGAUGCACUCCAGUUGTT against Hdac8,-1.38
10,GGAGCCAAGUGUGAUUACATT against Pias3,-1.38 (active)
11,CCCAGGACUCAUGAUUACATT against Tas2r134,-1
12,GGAACUGAUGAAUAUUUCATT against Chrnb1,0.177 (active)
13,GGUACCGGAAAGGAAGUGUTT against Grm1,-0.666
14,GCCCGACAGGAGAUAUUUATT against B230340J04Rik,-1.19
15,CCUAUGUCAUCAUUGGAGUTT against 2310005G13Rik,0.537
16,GGAUGUUAUAAGAUUGCGUTT against Rnf170,-0.646
17,GCUUGAUCAACAAGUGGAGTT against Nup62,-1.64
18,CAAUAACAGCGAAACAUCCTT against Scn4b,2.18
19,GGAGGAUACCUUCUUCUACTT against Mta3,0.46
20,GGAGUGUGAUCAAGUUCAUTT against Eya4,0.648
21,CCUAUCUUUACCACAUAGATT against 9030624J02Rik,-0.939
22,GAACCUUUUCCGUUUCGAGTT against Cebpb,0.245
23,CGAACAGUCUGUAUGGCGATT against Jak1,3.46 (active)
24,GCCAUUAAUCUCACAUGUATT against A930001N09Rik,-0.871
25,GCCAUUCCGGCAGUAUUACTT against Pdcd7,0.524
26,GGGACAGUCUUCAGUGACATT against 0610037L13Rik,-2.25
27,GGUGUCCUUUCAAGUUGAUTT against C530005A01Rik,-0.63

row,Sequence,z-score
1,CCUGAAUUACCUCAUAUAUTT against Stat5b,0.922
2,CCUUCAUUUAUUCUACGAGTT against LOC244556,0.476
3,GGUGAAAGUGAGAAGGAAGTT against 6720460F02Rik,-0.247
4,CCCAUACUAAAAUUGUUGATT against Adam29,2.32 (active)
5,GGAAUGUCCACAUUUUGUATT against Tigd5,0.00592
6,GGCACAAAGGCAGUUAUUCTT against 1110049G11Rik,0.847
7,CGAAGGACAAAAUAUCAGCTT against 4930517G15Rik,-0.16
8,GGAACUGCUUACGAAAUACTT against Lama4,-0.374
9,CGGUAUCUCAACUUUUACATT against Stra8,0.301
10,GGCUAAUGUGCUCUCUCAUTT against Olfr644,1.28
11,CACUCUUGAUACAAAUGAGTT against Ifna6T,0.264
12,GGAGCUCAGAUGCAAUGAGTT against Zfp393,-0.714
13,GGAUCACAGCGAUUAUUGATT against D630028G08Rik,-0.512
14,CCAUAGCACUAAAUCAGAUTT against 4933421G18Rik,0.387
15,GGAACAUUACCAUCAAGCUTT against Eif2s3x,-2.52
16,GCUGUUGCUGGCUAUUCUGTT against 5730409G15Rik,0.298
17,GGAAGUCCGUUUUUAAGAATT against 4732429I09Rik,-0.792
18,GCGAACUCCUCUUUAGGCATT against Chrng,-0.258 (active)
19,GCAAAACCUACUGCGUGGATT against 2410195B05Rik,0.682
20,GCAGUAUAUCCUACAUUGGTT against Olfr510,1.69 (active)
21,GGCCAAGCUGAUCAAUAUATT against Oprd1,-0.0592
22,GCUCAGACAUGUUCUUACCTT against BC037527,0.547
23,GGGUUUUUUUUUUCCUUCCTT against Hsd17b1,1.88 (active)
24,GGCCAGCAGACUAUUUAUUTT against 1110021N07Rik,-1.57
25,GGAUCACUACCAUGAAAACTT against Bace1,-0.551
26,CGAAAGAAGGUGAGGGCUCTT against Ppp1r9a,-0.95
27,GGCUAUAUCAAUGAAUUUGTT against Polr3b,0.129

row,Sequence,z-score
1,CCCUGUCUCCCGCAUAGAATT against Itgb6,1.67 (active)
2,CGCAGACAGUUUGAGGCUGTT against 1700034P14Rik,-0.696
3,GGAGAAAAGGAUGUUGUUATT against 2310005P05Rik,2.57
4,GGCCUAAAUUGACAAACUUTT against Mgea5,0.366
5,GCCUUUUAGCUGUUCAGGATT against AI451557,-1.18
6,CCAAGCAACACCACUCAUCTT against Centb2,-0.144
7,GCUCUCAUUAGCAUUAUCGTT against Gria1,-0.366 (active)
8,GGGUGAAAAGCAUUUCUGUTT against MGI:1923902,1.38
9,GAAUCUAAAGAUGAACACCTT against 0610009B22Rik,-0.48
10,GCUUGGAAGACUGUAAACUTT against 4921521K07Rik,0.958
11,GGUCUCCACCUCCAUAUCCTT against Slc15a3,0.715
12,GGUUGACACAGAUGAAGAGTT against Rdh9,-0.356
13,CCAUGUCCAAUGAGGACUUTT against Htr1b,1.74 (active)
14,GGCAGAGAAAAGGACCUUUTT against 2400002F11Rik,-1.69
15,GCUACAAUAUGACAAGUGUTT against Adamts5,2.82 (active)
16,GUCAUCAAACUAGGUGCUGTT against Olfr584,5.09 (active)
17,GGAAUUUUCUAUAGUCCGGTT against Flrt2,0.268
18,GGAAUUUGAUUCUCUGCCUTT against 6820429M01,0.0636
19,GGACUGCUAUGGGUCUUCATT against Clk3,-1.64
20,GAUAUAAGGACUCUUUGAATT against 4732486J07Rik,-0.212
21,UCAAACUAGGUGCUGUUGUTT against Olfr584,-1.11 (active)
22,CAAAUUAUGAGUGAGAACCTT against Olfr340,-1.17
23,GGAACAUUACAAAAGCUCUTT against Slfn1,-0.715
24,GGAGACAGAAUGCACAUUUTT against Tff3,-1.75
